# Only some compounds are listed: those with a hit (about 3.6% of all), similar ones and a draw of the others.
# Pf apPOL block: Pf-apPOL DNA polymerase inhibition | Recombinant Pf-apPOL, molecular beacon fluorescence, 1.5 h | inhibition, % at 10 µM | 0.25% of 210,000 active | AID 1794808
# mHTT-CaM PPI inh: inhibitors of human mutant huntingtin-calmodulin interaction; AlphaScreen His-mHTT/GST-CaM binding, luminescence; P42858; inhibition, % at 15 µM; 3.6% of 190,000 active;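 also: 0% = both proteins with DMSO and 100% = one protein alone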
# Active calls of the source: *; . = no result shown; ! = a repeat was not active. Rule as the data show it: active = inhibition above about 50%; inactive = the rest.
SMILES,Pf apPOL block,mHTT-CaM PPI inh
CCN1CCN(c2ncc3c(n2)CCN(Cc2cc(OC)ccc2OC)C3)CC1,0,48
O=C(Nc1c2c(nn1-c1cccc(Cl)c1)CSC2)c1cccc(Cl)c1,-6,-1
Cc1n[nH]c(C)c1S(=O)(=O)N1CCC(C(=O)N2CC(C)CC(C)C2)CC1 (stereo not given),-1,2
O=c1c2cn[nH]c2nc(SCc2ccc(C(F)(F)F)cc2)n1-c1ccccc1,-16,63*
C=CCSc1nnc2nc(C)cc(C)n12,-4,-3
O=S(=O)(C1CC1)N1CCCC2(C1)Nc1ccccc1NC2=NCc1ccccc1 (stereo not given),-5,62*
CN(C)C(=O)c1cccc2c1NC(c1ccc(Br)cc1)C1CC=CC21 (stereo not given),-38,64*
CCN(CC)c1ccc(Nc2nc(-c3ccc(Cl)c(Cl)c3)cs2)cc1,0,97*
CCc1cccc(C)c1NC(=O)CSc1nc2c(c(=O)n(C)c(=O)n2C)n1C,-4,3
O=C1/C(=C/c2cc([N+](=O)[O-])cc(Br)c2O)Sc2ccccc21,-7,89*
CC1C(=O)N2CCCc3cc(NC(=O)COc4ccc5ccccc5c4)cc1c32 (stereo not given),-12,52*
O=C1C2C(c3cccc(/C=C/c4ccccc4)c3)CC=CC2C(c2ccc3ccccc3c2)N1Cc1ccccc1 (stereo not given),-5,-6
O=C1C(Br)=C(Br)C(=O)C(Br)=C1Br,7,81*
O=C(c1ccco1)N1CCCC(c2ccnc(Nc3ccccc3F)n2)C1 (stereo not given),1,56*
O=C(NCc1ccco1)N1CCc2c(nc3cc(-c4ccccc4Cl)[nH]n3c2=O)C1,-2,24
O=[N+]([O-])c1ccccc1CNc1ccc2cn[nH]c2c1,-8,59*
CC(C)c1ccc(S(=O)(=O)N=C2C=C(Br)C(=O)c3ccccc32)cc1,-3,40
COc1cc(S(=O)(=O)n2cnc3cc(C)c(C)cc32)ccc1Cl,1,49
Cn1nc(-c2nc(-c3ccccc3)no2)c2c1CCN(C(=O)c1cccs1)C2,0,21
O=C(NCc1cc(-c2ccccc2)on1)c1nc2ccccc2s1,4,3
Cc1nc(-c2cccnc2)nc2c1CCC(=O)N2CCN1CCCC1,58*,23
CCC(Sc1nc2ccccc2o1)C(=O)Nc1ccc(Cl)cn1 (stereo not given),-2,-16
COc1ccc(OC(C)C(=O)NCCc2ccccc2)cc1 (stereo not given),6,-3
O=C(NCc1cccnc1)C(=O)NCc1cccnc1,1,-5
CC(=O)NCc1cccnc1-c1cccc(C)c1,0,-6
SMILES,Pf apPOL block,mHTT-CaM PPI inh
C=CCN(CC=C)Cc1c(C)[nH]c2ccc(Cl)cc2c1=O,-4,2
Cc1noc(C)c1CCC(=O)N1CCCCC1c1nncn1CC1CC1 (stereo not given),1,-2
CCN1C=C(Cc2ccc(F)cc2)C2=C(C1)C(c1ccc(F)cc1)C(C#N)=C(N)O2 (stereo not given),-14,85*
O=C1CSC2(C(=O)Nc3ccc(Br)cc32)N1c1cccc([N+](=O)[O-])c1 (stereo not given),-12,17
CC(C)c1ccc(/C=C/C(=O)Nc2nc3ccc(S(C)(=O)=O)cc3s2)cc1,-5,10
COc1ccc(OC)c(S(=O)(=O)c2ccc([N+](=O)[O-])cc2Cl)c1,-10,.
O=C(CN1CCC2(CC1)N=C(c1cccc(F)c1)C(=O)N2)Nc1ccc(Cl)cc1,3,17
O=C(Cc1ccccc1F)N1CCC(COc2ccccc2C(=O)N2CCOCC2)CC1,-12,5
Cc1c(Cl)cccc1NC(=O)CCC(=O)O,-3,-6
CCCn1cc(S(=O)(=O)Nc2ccc(Cl)cc2F)c2cccnc21,13,39
O=C(c1cc(-c2ccco2)n(C2CCS(=O)(=O)C2)n1)N1CCN(c2ccccn2)CC1 (stereo not given),-5,-3
C=CC[n+]1ccc(/C=C/c2ccccc2O)c2ccccc21,-4,69*
O=C1OC(c2cccc([N+](=O)[O-])c2)=N/C1=C\c1cccs1,-2,13
O=C1OCCN1C(=O)[C@H]1[C@H](c2ccccc2)C(c2ccccc2)=NN1c1ccccc1,2,-54
COc1ccc(C2=NC3(CCCCC3)N(CC(=O)Nc3ccc(F)cc3)C2=O)cc1,-7,66*
CN1CCN(Cc2ccc3c(c2)Cc2ccccc2-3)CC1,1,1
CC1(C)CC(=O)C2=C(C1)Nc1ncnn1C2c1ccc(Cl)cc1Cl (stereo not given),-24,0
Cc1ncc([N+](=O)[O-])n1S(=O)(=O)c1ccc(Br)cc1,-2,-5
Cc1cccc(COC[C@H](Cc2ccccc2)N2CCN(C(=O)c3ccc(Cl)c(Cl)c3)CCC2=O)c1,0,100*
COc1ccc(C2C(C(=O)Nc3ccc(Cl)cc3)=C(C)Nc3ncnn32)cc1Br (stereo not given),2,40
Cc1ccccc1Cn1c(CN2CCC(C(=O)NCc3ccco3)CC2)cc2ccccc21,2,86*
Cc1cccc(NCC(O)Cn2c(C)c(C)c3ccccc32)c1C (stereo not given),-6,93*
CCN1C(=O)C2(SCCN2C(=O)c2cccc(F)c2)c2cc(F)ccc21 (stereo not given),8,56*
O=C1OC(c2ccc(Cl)cc2)=C/C1=C\c1ccco1,-4,20
CCOC(=O)Cc1ccc(NC(=O)N2CCC(n3c(C)nc4cccnc43)C2)cc1 (stereo not given),0,6
SMILES,Pf apPOL block,mHTT-CaM PPI inh
Cc1ccnc(Nc2nc(-c3cccnc3)cs2)c1,72*!,7
COc1ccc(C2C(C(=O)Nc3ccccc3)=C(C)Nc3nc(-c4ccccc4)nn32)c(OC)c1 (stereo not given),-1,44
CCc1ccc(NC(=O)Cn2ccc3sc(C)cc3c2=O)cc1,4,-9
COc1cc(/C=C2\C(=O)ON=C2C)cc(Br)c1OC,4,24
Cc1cccc(C2=NN(c3ccc(Br)cc3)[C@@H](C(=O)N3CCOC3=O)[C@@H]2C)c1,9,3
O=C1OC(c2ccccc2)=C/C1=C/c1cccc([N+](=O)[O-])c1,1,41
CN(C)c1ccc(C=NNC2=NCCN2)cc1,-3,.
Oc1ccc(Cl)cc1C1CC(c2ccc(Cl)cc2)=NC2(CCNCC2)N1 (stereo not given),-6,66*
Cc1nnc(NC(=O)CSc2nnc(-c3ccco3)c(-c3ccco3)n2)s1,-1,67*
COc1ccc(C(=O)N2CC(C)C(c3nc(-c4cccnc4)no3)C2)c(C)c1 (stereo not given),-8,-5
CN1CCN(C(=O)C23CC4CC(C2)CC(n2nc([N+](=O)[O-])nc2Br)(C4)C3)CC1,3,5
N#CC1=C(N)C(C#N)(C#N)C(c2ccc(Cl)cc2Cl)C2CCCC=C12 (stereo not given),2,49
COc1cccc(C2CC(c3ccc(C)cc3)=NC3(CCN(C)CC3)N2)c1O (stereo not given),-1,5
Cc1ccccc1Nc1nccc(C2CCCN(C(=O)c3ccco3)C2)n1 (stereo not given),-4,21
O=C(NCCc1ccccc1)N1CCCC1c1nc(-c2ccccc2)no1 (stereo not given),0,1
C#CCNS(=O)(=O)c1ccc(Cl)cc1,11,.
COc1ccc(-n2c(CCC(=O)O)ccc2-c2cccs2)c(OC)c1,8,55*
Nc1c(N)c(N)c(N)c(N)c1N,.,64*
CC(C)NC(=O)c1ccc(OCC2CCN(C(=O)Cc3cccc(F)c3)CC2)cc1,-7,-1
CCCC(=O)NC(c1cccs1)c1ccc2cccnc2c1O (stereo not given),-1,100*

# Assay outcomes deposited in PubChem BioAssay by University of Kansas High Throughput Screening Laboratory.
